Screen size: about 420,000 compounds; about 64,000 (15%) were called active. Roughly 27% stayed inconclusive and do not appear here. The call rests on the fitted dose curve; in most records, active means well fitted inhibition curve with a large enough effect; inconclusive means small, poorly fitted or top-dose-only effect; inactive means flat fitted curve, though single readings scatter. Not all results are given here.
On the % scale 0 is the no-effect control and ±100 the full control effect; potency means the concentration at half of the fitted maximal effect.

This experiment is described as follows: qHTS for Inhibitors of human tyrosyl-DNA phosphodiesterase 1 (TDP1): qHTS in cells in absence of CPT. Further: nearly all actives have a fitted effect of over 55% in size. The note with it: DT40 Tdp1-/- hTDP1 cells, no CPT, ATP luminescence, 48 h; activity change, negative = growth inhibition: at 46.2 µM (top of the series). A digest of the protocol: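 Stably hTDP1-transfected Tdp1-null chicken DT40 cells were treated with library compounds minus camptothecin and grown for at least 48 hr at 37 °C, after which cellular ATP was quantified by luminescence.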
Consider `C=CCO/N=C/C1=C(O)C(C(=O)OC)C(C)(C)CC1=O` (stereo not drawn), for which the “activity change, negative = growth inhibition” value was 10.2% (inactive).

For `CCOc1ccc(-c2cc3nc(C4CCN(C(=O)OC(C)(C)C)CC4)c(C(=O)Nc4ccc(C(=O)OC)cc4)cn3n2)cc1`, the “activity change, negative = growth inhibition” value was 21.5% (inactive).

For the molecule `COc1ccc(-c2nc(Cn3c(=O)cc(C)c4c(C)nn(-c5ccccc5)c43)c(C)o2)c(OC)c1`, the Potency is 20.6 µM (active).

`COc1ccc(-c2c(C)nn3c(N4CCC(C(=O)N5CCCCC5)CC4)cc(C)nc23)cc1OC`: the “activity change, negative = growth inhibition” value is -17.1% (inactive).

Take `COc1ccc(/C=N/OCc2ccccc2C#N)c(OC)c1`: the “activity change, negative = growth inhibition” value is -22.7% (inactive).

`CN(C)C(=S)Nc1ccc(Br)cc1Cl`: the “activity change, negative = growth inhibition” value was 4.16% (inactive).

`O=C(COC(=O)c1ccc(O)cc1)Nc1nccs1`: the “activity change, negative = growth inhibition” value was -0.707% (inactive).

As to `CSCC[C@H](NC(=O)CCCn1nnc2ccccc2c1=O)C(=O)O`, the Potency entry was “inactive”.

In the case of `O=C(CNC(=O)COc1ccccc1)NCCc1ccccn1`, the “activity change, negative = growth inhibition” value is 5.28% (inactive).

`CNc1nnc(-c2ccco2)s1`: the “activity change, negative = growth inhibition” value was -0.333% (inactive).

`CCc1nn(CC(=O)Nc2cc(C)cc(C)c2)c(=O)c2cc3sccc3n12`: the Potency was 5.17 µM (active).

Regarding `CCN(CC)S(=O)(=O)c1ccc(OC)c(NC(=O)CCc2c(C)noc2C)c1`, the “activity change, negative = growth inhibition” value was 12.1% (inactive).

For `O=C(CSc1ccc(-c2ccco2)nn1)Nc1cccc(F)c1`, the Potency is 20.6 µM (active).

As to `CCCc1nn2c(=O)cc(COC(=O)c3ccc(NC(=O)C(C)Oc4ccccc4)cc3)nc2s1` (stereo not drawn), the “activity change, negative = growth inhibition” value is -11.2% (inactive).

`COc1cccc(OC)c1C(=O)OCC(=O)/C(C#N)=C(\C)N`: the “activity change, negative = growth inhibition” value was -3.38% (inactive).

`Nc1cccc(OCCCCCOc2cccc(N)c2)c1`: the Potency is 16.4 µM (active).

Regarding `COc1cc(NS(=O)(=O)c2ccc3ccccc3c2)c2ncccc2c1`, the Potency was 7.31 µM (active).

Consider `CC(C)n1c(-c2ccncc2)n[nH]c1=S`, for which the “activity change, negative = growth inhibition” value is 1.02% (inactive).

Take `CC[C@]12c3[nH]c4ccc(Cl)cc4c3CCN1C(=O)[C@@H](CC(=O)NCCCOC)C[C@@H]2C(=O)N1CCN(C(=O)C2CC2)CC1`: the “activity change, negative = growth inhibition” value was -14.3% (inactive).

With `CCOC(=O)c1c(C)[nH]c(C)c1S(=O)(=O)NCC(=O)NCc1cccc(C)c1`, the “activity change, negative = growth inhibition” value was -10.1% (inactive).

As to `COC(=O)c1ccc(COC(=O)c2c(C)nn(Cc3ccccc3Cl)c2Cl)o1`, the Potency result was “inactive”.

For the molecule `COc1ccc([N+](=O)[O-])cc1N(CC(=O)Nc1ccccc1C(=O)N1CCOCC1)S(C)(=O)=O`, the “activity change, negative = growth inhibition” value is -1.39% (inactive).

In the case of `CC1(C)CC(=O)C2=C(C1)Nc1cc(C(=O)c3ccccc3)ccc1NC2c1ccccn1` (stereo not drawn), the “activity change, negative = growth inhibition” value was -1.7% (inactive).

For the molecule `COc1ccc(C(=O)Oc2ccc(-c3nnco3)cc2)cc1S(=O)(=O)N1CCOCC1`, the “activity change, negative = growth inhibition” value was -22.7% (inactive).

On to `CN1CCN(S(=O)(=O)c2ccc3[nH]cc(C(=O)O)c(=O)c3c2)CC1`, for which the “activity change, negative = growth inhibition” value was -1.96% (inactive).

As for `CC[C@H](C)[C@@H](C(=O)N1CCNCC1)n1cc([C@@H](N)Cc2ccc(O)cc2)nn1`, the “activity change, negative = growth inhibition” value was -10.6% (inactive).

With `CC(Sc1nnc(Cc2ccc([N+](=O)[O-])cc2)o1)C(N)=O` (stereo not drawn), the “activity change, negative = growth inhibition” value is -1.37% (inactive).

As for `COc1cc(C#Cc2ccc3cc(CCCO)oc(=O)c3c2)cc(OC)c1`, the Potency was 1.03 µM (active).

As for `COc1ccc(Oc2coc3cc(OC(=O)c4cncc(Br)c4)ccc3c2=O)cc1`, the “activity change, negative = growth inhibition” value is -27.9% (inactive).

As for `CN(C)c1ccc(CNC23CN4CN(CN(C4)C2)C3)cc1`, the Potency is 18.4 µM (active).

Regarding `CS(=O)(=O)c1ccc(-c2nnc(NC(=O)c3ccc4c(c3)OCCO4)o2)cc1`, the “activity change, negative = growth inhibition” value was -19.6% (inactive).

With `O=C(COc1ccccc1)N1CCc2ccccc2C1`, the “activity change, negative = growth inhibition” value is -23% (inactive).

With `CCc1ccc(-c2cc3c(=O)n(CC(=O)NCCCN4CCN(Cc5ccccc5)CC4)nc(C)n3n2)cc1`, the Potency is 16.4 µM (active).

Consider `Cc1cccc(CNC(=O)c2cnn(-c3nccc(-c4ccccc4F)n3)c2C2CC2)n1`, for which the “activity change, negative = growth inhibition” value is 1.08% (inactive).

As to `CC(C)(C)c1cc(NC(=O)NN2CCOCC2)nn1-c1c(Cl)cc(Cl)cc1Cl`, the Potency is 14.6 µM (active).

For the molecule `O=C(Oc1ccc(C(=S)N2CCOCC2)cc1)c1ccc(F)cc1`, the “activity change, negative = growth inhibition” value was -29.3% (inactive).

Consider `Cc1ccc2oc(=O)c3cnn(CC(=O)NCc4ccccc4Cl)c3c2c1`, for which the “activity change, negative = growth inhibition” value was 2.11% (inactive).

`Nc1ccc2c(c1)C(O)c1ccc(Cl)cc1-2` (stereo not drawn): the “activity change, negative = growth inhibition” value is -1.47% (inactive).

Turning to `CCOC(=O)c1nnn(-c2nonc2-n2cccc2)c1CN1CCC(C(=O)OCC)CC1`, the Potency is 18.4 µM (active).

`COc1ccc(CC(N)c2csc(NC(=O)Nc3ccc(C(C)C)cc3)n2)cc1` (stereo not drawn): the Potency is 6.51 µM (active).

As to `Cc1nc2ccc(NC(=O)C3CCCCC3)cc2s1`, the “activity change, negative = growth inhibition” value is -29.1% (inactive).

On to `CC1Cn2c(nnc2-c2cccs2)S1` (stereo not drawn), for which the “activity change, negative = growth inhibition” value was -6.14% (inactive).

Regarding `Cc1ccc(-c2nnc3ccc(SCC(N)=O)nn23)cc1`, the “activity change, negative = growth inhibition” value was -27% (inactive).

Regarding `NS(=O)(=O)c1ccc(NC(=O)COC(=O)c2ccco2)cc1`, the “activity change, negative = growth inhibition” value is 21.8% (inactive).

On to `O=C(O)/C=C/C(=O)Nc1ccc(F)cc1F`, for which the “activity change, negative = growth inhibition” value is -1.78% (inactive).

In the case of `CCCCn1c(SCC(=O)N2CCCC2=O)nc2cc(S(N)(=O)=O)ccc21`, the “activity change, negative = growth inhibition” value is 2.67% (inactive).

In the case of `CCOC(=O)C1CCCN(C(=O)Cn2ncc3c(C)n(Cc4ccc(F)cc4)c(C)c3c2=O)C1` (stereo not drawn), the Potency is 16.4 µM (active).

With `NC1=NC(=O)C2(COC(c3ccccc3Cl)OC2)S1` (stereo not drawn), the “activity change, negative = growth inhibition” value is 0.828% (inactive).

Turning to `CCc1c(C)[nH]c(=S)c(C#N)c1C`, the “activity change, negative = growth inhibition” value was -9.03% (inactive).

Turning to `CN(C)N=Nc1ccc2nc[nH]c2c1`, the “activity change, negative = growth inhibition” value is -13.4% (inactive).

In the case of `COc1ccc(OCC(O)CNCCNc2nccc(C(F)(F)F)n2)cc1` (stereo not drawn), the “activity change, negative = growth inhibition” value is -11.4% (inactive).

Turning to `CC(Oc1ccccc1[N+](=O)[O-])C(=O)N/N=C/c1ccoc1` (stereo not drawn), the “activity change, negative = growth inhibition” value was 11.1% (inactive).

On to `Cc1ccc(CN(C)Cc2cc(=O)oc3cc(C)c(Cl)cc23)cc1`, for which the “activity change, negative = growth inhibition” value is 0.563% (inactive).

In the case of `COc1ccc(C(CNC(=O)c2cccnc2SC)N2CCOCC2)cc1` (stereo not drawn), the “activity change, negative = growth inhibition” value was -21.2% (inactive).

Take `O=C(CN1C(=O)COc2ccccc21)Nc1ccc(F)cc1`: the “activity change, negative = growth inhibition” value is -26.2% (inactive).

On to `O=C(Nc1ccccc1)N1CCN(Cc2ccccc2)CC1`, for which the “activity change, negative = growth inhibition” value is -9.74% (inactive).

Regarding `Cc1ccc(C)c2c1cc(C)c1nnc(SCC(=O)Nc3cccc(C(=O)O)c3)n12`, the “activity change, negative = growth inhibition” value was 16% (inactive).

With `COC(=O)Cc1ccc(Oc2ncc(C(F)(F)F)cc2Cl)cc1`, the “activity change, negative = growth inhibition” value was -12.9% (inactive).

Turning to `c1cc(-c2nn[nH]n2)ccc1CN1CCCCC1`, the “activity change, negative = growth inhibition” value was -14.8% (inactive).

Take `OC[C@@H]1CN(Cc2ccc(Cl)cc2)C[C@H](n2cnc3c(NCc4ccncc4)ncnc32)O1`: the “activity change, negative = growth inhibition” value was -16.7% (inactive).

In the case of `OCCC1CN(Cc2cnc(-c3ccccc3)s2)CCN1CCc1ccccc1` (stereo not drawn), the Potency is 8.2 µM (active).

`CCOc1ccc(N2CC(c3nc4ccccc4n3CCOc3ccc(OC)cc3)CC2=O)cc1` (stereo not drawn): the Potency was 23.1 µM (active).

`CC(=O)c1cccc(NC(=O)CSc2nc3c(c(=O)[nH]2)CCC3)c1`: the “activity change, negative = growth inhibition” value was -13.9% (inactive).

For the origin of these results see PubChem BioAssay AID686978 (National Center for Advancing Translational Sciences (NCATS), 2013).
